Vc quorum ag: inducers of Vibrio cholerae quorum light production without autoinducers | V. cholerae BH1578 lux reporter, luminescence, 6 h | activation, % at 18.7 µM | 350,000 tested, 0.16% active; in the data active = activation mostly above about 9.7%, no sharp cut-off
Rv3671c protease: inhibitors of M. tuberculosis serine protease Rv3671c; 320,000 tested, 0.048% active; AID 2606; inhibition, % at 5.96 µM; in the data active = inhibition above about 38%;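 also: extracellular domain of Rv3671c used as enzyme; 0% = enzyme with DMSO and 100% = no enzyme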
Target sequence (P9WHR9 whole entry, looked up, the tested form may be a part): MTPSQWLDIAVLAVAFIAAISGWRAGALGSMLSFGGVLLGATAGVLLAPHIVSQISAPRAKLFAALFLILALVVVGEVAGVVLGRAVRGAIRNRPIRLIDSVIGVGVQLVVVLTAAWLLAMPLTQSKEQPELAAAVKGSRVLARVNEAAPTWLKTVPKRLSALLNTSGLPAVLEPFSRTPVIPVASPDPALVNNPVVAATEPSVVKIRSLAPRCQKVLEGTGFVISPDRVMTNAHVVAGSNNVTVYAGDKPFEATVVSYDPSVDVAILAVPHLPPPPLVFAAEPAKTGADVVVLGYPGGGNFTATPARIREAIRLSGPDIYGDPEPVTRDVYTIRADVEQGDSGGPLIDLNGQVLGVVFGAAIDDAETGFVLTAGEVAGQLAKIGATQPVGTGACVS
RecA intein inh: Mtb RecA intein splicing inhibition; cell-free RecA intein splicing, fluorescence; P9WHJ3; inhibition, % (test concentration not listed); 290,000 tested, 0.75% active; AID 2221; in the data active = inhibition above about 30%;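 also: 0% = vehicle wells and 100% = reference inhibitor control wells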
UGM FP inh: inhibitors of M. tuberculosis UDP-galactopyranose mutase; purified UGM, fluorescence polarization probe displacement; inhibition, % at 10 µM; 320,000 tested, 0.06% active; AID 504406; in the data active = inhibition above about 10%, passing the limit was not always enough
GDH-TPI counter: inhibits GDH-TPI coupling enzymes, artifact for Mtb FBA screen; GDH-TPI coupled enzyme counterscreen, NADH absorbance; inhibition, % at 4.8 µM; 360,000 tested, 1.2% active; in the data active = inhibition above about 30%;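 also: 0% = DMSO wells and 100% = wells lacking the enzyme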
FBA Mtb inh: Mtb fructose-bisphosphate aldolase inhibition. purified M. tuberculosis FBA, fluorescence read-out. P9WQA3. AID 588726. inhibition, % at 1 µM. 360,000 tested, 2.3% active; in the data active = inhibition above about 27%;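 also: 0% = vehicle and 100% = reference inhibitor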
* marks the source's active call; other numbers are inactive results; i = inactive; · = no result given; + = active, no number. In the library only some 4.1% were active in any assay of this set; here they are far more common.

SMILES	Vc quorum ag	Rv3671c protease	RecA intein inh	UGM FP inh	GDH-TPI counter	FBA Mtb inh
COc1cc(C(=O)NCC2CCCO2)cc(OC)c1OC (configuration not stated)	i	1	4	0	0	2
COc1ccc(/C=C/C(=O)c2c(O)ccc3c(C)cc(=O)oc23)cc1	1	-1	2	-2	38*	-2
CC(=O)Nc1ccc(S(=O)(=O)Nc2nc3ccccc3nc2Nc2ccc(N)cc2)cc1	-4	2	-8	1	31*	8
CC(=O)c1c(C)oc2ccc(N(C(=O)c3ccncc3)S(=O)(=O)c3ccccc3)cc12	i	-3	0	2	2	0
CC1(C)CC(=O)C(C=Nc2ccc3[nH]ncc3c2)=C(O)C1	i	-4	11	-1	36*	7
O=C(CCCN1C(=O)/C(=C\c2cccs2)SC1=S)NNC(=O)c1ccncc1	0	-11	2	0	11	-4
O=C(N/N=C/c1ccccn1)c1sc2ccccc2c1Cl	1	8	4	2	35*	-7
COc1cc(NC(=O)N2CCc3nc(NCc4cccc(Oc5ccccc5)c4)ncc3C2)cc(OC)c1OC	i	·	·	·	1	-3
NC(=O)c1ccccc1OCC(=O)c1ccc(Cl)cc1	0	8	-2	2	-4	3
O=C(Cc1ccc([N+](=O)[O-])cc1)c1c(O)cc(O)cc1O	-5	-1	2	1	35*	-1
COc1ccc(C(=O)NC2CCCc3ccccc32)c(OC)c1OC (configuration not stated)	-1	9	·	7	5	4
O=C(O)c1cc(-c2cccs2)nc2ccc(Br)cc12	-1	5	-1	-1	13	17
COC(=O)c1sc(NC(=O)c2ccco2)nc1C	·	-4	-2	-3	41*	-1
O=C(Nc1ccc(-c2nc3ncccc3o2)cc1)c1ccc(Br)o1	1	-49	-5	10	57*	14
CC(C)(C)OC(=O)COc1cc(OCC(=O)OC(C)(C)C)c2c(=O)cc(-c3ccccc3)oc2c1	4	-16	7	0	21	28*
CCCCC(NC(=O)c1ccc(C#N)cc1)C(=O)NCCC (configuration not stated)	i	5	·	-1	5	0
O=C(CN1C(=O)CCSc2ccccc21)NC1CCCCC1	0	7	1	-1	7	4
O=C(O)c1cc(-c2cccs2)nc2ccc(F)cc12	0	7	2	2	12	+
CCCCNC(=S)N(CCCO)Cc1cc2cc3c(cc2[nH]c1=O)OCO3	-1	·	·	·	14	4
CCOP(=O)(OCC)c1nc(-c2cccc3ccccc23)oc1NCc1ccc(OC)cc1	i	0	0	-3	-3	169*
O=C(Cc1ccc(F)cc1)c1ccc(O)cc1O	0	-14	2	-1	46*	-1
Cc1ccc(C(=O)N/N=C/c2c[nH]c3ccccc23)o1	0	-1	0	0	31*	-3
CCOc1ccc(Br)cc1S(=O)(=O)NC1=NCCCCC1	i	2	·	-2	0	-1
Cc1c(Cl)c(=O)oc2cc(OCC(=O)N3CCCC(C)C3)ccc12 (configuration not stated)	-3	10	·	-3	17	+
COc1ccccc1-c1nnc(SCC(=O)Nc2cccnc2Cl)n1C	-2	5	·	0	9	1
SMILES	Vc quorum ag	Rv3671c protease	RecA intein inh	UGM FP inh	GDH-TPI counter	FBA Mtb inh
CNC(=S)N1N=C(c2cccs2)CC1c1ccc(F)cc1 (configuration not stated)	i	5	-1	-5	36*	8
Cc1cc(OC(C)C(=O)NCCCN2CCCC2=O)c2c(C)c(C)c(=O)oc2c1 (configuration not stated)	-1	-7	4	-2	0	112*
CCc1nc(N2CCCC2)c(C#N)c2c1CCCC2	i	8	11	1	13	10
Cc1ccc2nc(-c3ccc(N4C(=O)CC(N5CCC(C(N)=O)CC5)C4=O)cc3)sc2c1 (configuration not stated)	·	-4	1	-1	·	·
CCOc1ccc(S(=O)(=O)NCCC(=O)NCC(c2ccc(OC)cc2)N2CCOCC2)cc1 (configuration not stated)	-1	·	·	·	15	0
COc1ccc2cc(C3=CCCCC3)ncc2c1	i	9	·	-1	8	27*
COc1ccc2c(c1)-c1c(ssc1=S)C(C)(C)N2C(=O)CSC1=NCCS1	1	4	24	1	5	-5
COP(=O)(OC)c1nc(-c2cccc3ccccc23)oc1N1CCOCC1	0	2	-18	1	19	+
O=c1n(Cc2ccccc2)c(O)c2n1Cc1ccccc1N=C2c1ccc(C(F)(F)F)cc1	·	·	·	·	·	0
CCn1c(COc2ccccc2C)nnc1SCC(=O)NCc1ccccc1	6	3	-1	0	-7	1
COc1cc(OC)c(NS(=O)(=O)c2ccc3c(c2)NC(=O)CO3)cc1Cl	i	1	-6	-1	-7	-2
Cc1cc(/C=C2\Sc3ccccc3N2C)cc(C)[n+]1CC1CCCO1 (configuration not stated)	0	·	·	·	3	-24
CCSCCC(NC1=CC(=O)CC(C)(C)C1)C(=O)O (configuration not stated)	17*	0	-1	-1	-6	5
CCOC(=O)C1=CCN(S(=O)(=O)c2ccccc2Cl)C1c1cccc(C)c1 (configuration not stated)	·	·	·	·	·	-3
CCOC(=O)c1nn(-c2ccccc2)c(=O)c2c(NC(C)=O)scc12	0	-3	-6	-4	-3	2
COc1ccc(OC)c(N2C(=O)C(Cl)=C(N3CCOCC3)C2=O)c1	i	-1	70*	0	30	-6
CC(=O)c1ccc(OCC(=O)N2CCCC2c2ccc3c(c2)OCCCO3)cc1 (configuration not stated)	·	4	·	2	14	3
CC1(C)NC(=O)N(CCC(=O)Nc2ccc(C(C)(C)C)cc2)C1=O	-1	·	·	·	-1	-4
CC(=O)Nc1ccc(S(=O)(=O)NCCNS(=O)(=O)c2ccc(NC(C)=O)cc2)cc1	8	-4	1	-5	-7	-2
O=C(NNC(=S)Nc1ccccc1)C1CCCCC1	0	3	1	2	-4	-2
Cc1c(Cl)cccc1NC(=O)CC1NCCNC1=O (configuration not stated)	-3	1	-1	0	-9	+
Clc1cccc(-c2ccc(/C=N/n3cnnc3)o2)c1Cl	·	5	0	-1	34*	3
CC(C)NC(=S)N/N=C/c1cccs1	0	5	1	0	38*	-5
COc1ccc(/C=C/C(=O)C2(O)CCCCC2)cc1	-1	1	1	-2	39*	0
CCc1ccc(NC(=O)c2cnc(N3CCN(c4ccccn4)CC3)c3ccccc23)cc1	0	-17	7	3	6	1
COc1cc(/C=N/NC(=S)Nc2cccc(C(=O)O)c2)cc(OC)c1OC	i	3	6	3	41*	-1
CCN(c1cccc(C)c1)S(=O)(=O)c1cc2c3c(c1)CCN3C(=O)CC2	1	-1	5	0	-4	-1

Compound activity: PubChem BioAssay, several laboratories
